Assay results taken from PubChem BioAssay AID2796 (The Scripps Research Institute Molecular Screening Center, 2010).
About 8,000 (2.5%) of roughly 320,000 compounds were called active. The full list was thinned out, with actives kept by preference. Unmarked numbers belong to inactive results. Rule as the data show it: active = activation above about 47%; inactive = the rest.

target: Aryl hydrocarbon receptor (Homo sapiens) (UniProt P35869); experiment: AHR activators, primary screen, cell-based, luminescence, luciferase reporter, human (AID 2796); settings: AHR-responsive luciferase reporter cells, at 5 µM, active compounds read high;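 also: 0% = vehicle wells and 100% = reference agonist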
Sequence (P35869 whole entry, looked up): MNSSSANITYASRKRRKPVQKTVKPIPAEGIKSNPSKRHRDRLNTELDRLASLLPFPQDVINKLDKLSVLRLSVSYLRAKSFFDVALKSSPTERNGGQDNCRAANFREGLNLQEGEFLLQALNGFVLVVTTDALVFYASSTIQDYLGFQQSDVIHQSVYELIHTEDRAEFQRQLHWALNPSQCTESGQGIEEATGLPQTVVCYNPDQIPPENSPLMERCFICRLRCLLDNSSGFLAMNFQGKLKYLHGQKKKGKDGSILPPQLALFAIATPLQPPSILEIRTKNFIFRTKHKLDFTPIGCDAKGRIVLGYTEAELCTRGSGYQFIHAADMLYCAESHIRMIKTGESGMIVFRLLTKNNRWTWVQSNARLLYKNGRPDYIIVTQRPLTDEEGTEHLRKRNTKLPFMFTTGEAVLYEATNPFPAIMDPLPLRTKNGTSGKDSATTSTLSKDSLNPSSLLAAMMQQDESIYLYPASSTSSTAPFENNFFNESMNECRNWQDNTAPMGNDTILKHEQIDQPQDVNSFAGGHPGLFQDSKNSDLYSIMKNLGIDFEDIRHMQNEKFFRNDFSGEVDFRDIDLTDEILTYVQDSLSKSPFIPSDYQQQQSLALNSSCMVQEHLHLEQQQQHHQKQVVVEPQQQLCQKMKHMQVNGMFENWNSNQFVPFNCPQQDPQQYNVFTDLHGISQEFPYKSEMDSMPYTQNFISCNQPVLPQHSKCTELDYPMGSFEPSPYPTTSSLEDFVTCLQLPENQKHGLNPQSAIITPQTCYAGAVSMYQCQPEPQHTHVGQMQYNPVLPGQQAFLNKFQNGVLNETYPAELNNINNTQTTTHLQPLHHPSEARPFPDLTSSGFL

Question: For `Cc1nn(Cc2ccccc2Cl)c(C)c1NC(=O)Cn1nc([N+](=O)[O-])c(Cl)c1C`, which activation is on record?
Answer: 0.37%

Question: With `CSc1ncccc1C(=O)Nc1ccc(C)cn1` as the compound, how does the activation read?
Answer: -0.65%

Question: `CN(c1ccccc1)c1ccc(/C=c2\s/c(=C(/C#N)C(=O)C(C)(C)C)n(Cc3ccco3)c2=O)cc1` was tested. Which activation did it give?
Answer: 0.79%

Question: Which activation does the source give for `CCc1cc2c(=O)c(-c3ccc(F)cc3)c(C(F)(F)F)oc2cc1OCC(=O)O` here?
Answer: 8.09%

Question: Which activation does the source give for `O=C(c1ccncc1)N1CCN(c2ccc3ccccc3n2)CC1` here?
Answer: -0.88%

Question: How did the activation turn out when `C=CCN(C(=O)c1cc(C)cc(C)c1)C1(C(=O)Nc2ccccc2)CCN(C(C)C)CC1` was run?
Answer: 5.4%

Question: `COc1cccc(CNc2ncc(-c3ccccc3)n2C)c1` was tested. Which activation did it give?
Answer: 8.66%

Question: Which activation does the source give for `CCC1=C/C(=C\c2ccc3c(c2)OCO3)C(=O)S1` here?
Answer: 1.47%

Question: For `O=C(O)CCC(=O)NCc1ccc2[nH]c3c(c2c1)CCCC3`, which activation is on record?
Answer: 1.38%

Question: How did the activation turn out when `Cc1ccsc1C(=O)OCC(=O)Nc1cccc(F)c1` was run?
Answer: -0.75%

Question: Which activation does the source give for `CCOC(=O)Cc1csc(SCc2cc(=O)oc3cc(O)ccc23)n1` here?
Answer: -1.46%

Question: `NC(=S)N/N=C/c1coc2cc(Cl)ccc2c1=O` was tested. Which activation did it give?
Answer: 60.2% (active)

Question: Which activation does the source give for `C/C(=N\NC(=S)Nc1ccc(C)cc1)c1cc2ccccc2o1` here?
Answer: 70.2% (active)

Question: For `Cn1nnnc1SCC(=O)Nc1sccc1C(N)=O`, which activation is on record?
Answer: -1.01%

Question: With `Cc1ccc(S(=O)(=O)c2nc(NCCCn3ccnc3)sc2Cl)cc1` as the compound, how does the activation read?
Answer: 9.5%

Question: With `CCN(c1ccccc1)S(=O)(=O)c1ccc2[nH]c(=O)[nH]c2c1` as the compound, how does the activation read?
Answer: 7.41%

Question: Which activation does the source give for `Cc1cccc(NC(=S)Nc2ccc(Cl)c(Cl)c2)c1` here?
Answer: 2.86%

Question: For `O=c1[nH]c2cccnc2n1-c1ccc([N+](=O)[O-])cc1`, which activation is on record?
Answer: 60.9% (active)

Question: How did the activation turn out when `O=c1ccnc(Nc2ccc(Cl)cc2)[nH]1` was run?
Answer: 2.65%

Question: With `Cc1nnc2n1N=C(c1ccccc1)CS2` as the compound, how does the activation read?
Answer: 1.52%

Question: For `COc1ccc(C(=O)Nc2ncc3c(n2)-c2ccccc2CC3)cc1`, which activation is on record?
Answer: 103% (active)

Question: For `C=CCCC(=O)Nc1nc(C)c(-c2csc(Nc3ccc(Cl)cc3)n2)s1`, which activation is on record?
Answer: 56.6% (active)

Question: For `Cn1nc(C(F)(F)F)c2cc(C(=O)N3CCOCC3)sc21`, which activation is on record?
Answer: -0.43%

Question: How did the activation turn out when `Cc1ccc(S(=O)(=O)N2CCOCC2)cc1NC(=O)COC(=O)c1cnccn1` was run?
Answer: 0.82%

Question: How did the activation turn out when `COc1cc2ccccc2cc1C(=O)Nc1nc(C)c(C(C)=O)s1` was run?
Answer: 6.6%

Question: `COc1ccc(NC(=O)c2ccco2)cc1NC(=O)c1ccc(C#N)cc1F` was tested. Which activation did it give?
Answer: 96.2% (active)

Question: `CCS(=O)(=O)c1ccc(O)c(NC(=O)COc2ccc(Cl)cc2)c1` was tested. Which activation did it give?
Answer: -3.28%

Question: Which activation does the source give for `O=C(Nc1nnc(-c2ccccc2)o1)c1cccc(S(=O)(=O)N2CCOCC2)c1` here?
Answer: 2.09%

Question: How did the activation turn out when `O=C(O)c1cccc2c1C(=O)N(C1CCCC1)C2` was run?
Answer: -3.11%

Question: Which activation does the source give for `O=C(c1ccc(Cl)cc1)n1cnc2ccccc21` here?
Answer: -0.68%

Question: Which activation does the source give for `COc1ccc(CCNC(=O)C(=O)NCC2CCNCC2)cc1OC` here?
Answer: -0.68%

Question: How did the activation turn out when `COc1ccc(C(=O)O)cc1S(=O)(=O)NC1CCN(Cc2ccccc2)CC1` was run?
Answer: -0.69%

Question: Which activation does the source give for `CCn1c(NC(=O)c2nn(C)cc2Br)nc2ccccc21` here?
Answer: 122% (active)

Question: For `CCC(=O)Nc1nc(C)c(C(=O)Nc2cccc(Cl)c2)s1`, which activation is on record?
Answer: 7.61%

Question: `Cc1ccc(S(=O)(=O)NCC(=O)N(CC(=O)NC(C)(C)C)Cc2cccs2)cc1` was tested. Which activation did it give?
Answer: 3.31%

Question: For `COc1cc(OC)cc(C(=O)NCCCn2ccnc2)c1`, which activation is on record?
Answer: 32.8%

Question: How did the activation turn out when `COc1ccc(OC)c(-c2csc(NC(=O)COC(=O)C3CC3)n2)c1` was run?
Answer: -1.02%

Question: How did the activation turn out when `CSc1ncccc1C(=O)NCC(c1ccco1)N1CCCCC1` (centres undefined) was run?
Answer: 0.96%

Question: For `CN(C)C(=O)COC(=O)c1cccc(S(=O)(=O)N2CC3(C)CC2CC(C)(C)C3)c1` (centres undefined), which activation is on record?
Answer: -0.48%

Question: Which activation does the source give for `O=C(NC1CCCC1)C1CCN(C(=O)Nc2cccc(Cl)c2)CC1` here?
Answer: 0.72%

Question: Which activation does the source give for `O=C(Nc1cccc2cccnc12)c1cccc(Cl)c1` here?
Answer: 59.2% (active)

Question: How did the activation turn out when `COc1ccc(N2C(=O)c3ccccc3NC2c2ccc(OC)c(CN3CCOCC3)c2)cc1` (centres undefined) was run?
Answer: 4.09%

Question: For `Cc1cccc(NC(=O)c2ccc3ccccc3n2)n1`, which activation is on record?
Answer: 82.1% (active)

Question: For `CCN(CC)CC1(O)CCN(C(=O)c2ccc(Cl)c(Cl)c2)CC1`, which activation is on record?
Answer: 10.4%

Question: How did the activation turn out when `N=c1oc2ccccc2cc1C(=O)NCc1ccccc1` was run?
Answer: -3.55%

Question: `COc1ccc(/C=C(\NC(=O)c2ccc(OC)c(OC)c2)C(=O)NCCc2c[nH]c3ccccc23)cc1` was tested. Which activation did it give?
Answer: 13.8%

Question: Which activation does the source give for `Cc1noc(C)c1C(=O)Nc1ccccn1` here?
Answer: 4.67%

Question: For `CC1Cc2ccccc2N1CC(=O)Nc1ccc(S(N)(=O)=O)cc1` (centres undefined), which activation is on record?
Answer: 3.1%

Question: `Cc1cccc(NC(=O)N(Cc2cc3cc(C)cc(C)c3[nH]c2=O)CC2COCCO2)c1` (centres undefined) was tested. Which activation did it give?
Answer: 59.6% (active)

Question: How did the activation turn out when `O=[N+]([O-])c1ccc2c(c1)Nc1nc3ccccc3nc1N2` was run?
Answer: 36.9%

Question: With `CCOC(=O)c1nc(Nc2ccc(C(=O)OC)cc2)c2ccccc2n1` as the compound, how does the activation read?
Answer: 1.95%

Question: `C/C(=N\NC(=O)c1cccnc1)c1ccc(-n2ccnc2)cc1` was tested. Which activation did it give?
Answer: 94.3% (active)

Question: How did the activation turn out when `O=C(Nc1ccc(N2C(=O)c3cccc4cccc(c34)C2=O)cc1)c1ccc(N2CCCCC2)c([N+](=O)[O-])c1` was run?
Answer: -0.89%

Question: `Fc1ccccc1OCCSc1nc2ccccc2o1` was tested. Which activation did it give?
Answer: -9.22%

Question: How did the activation turn out when `CCOC(=O)c1cc2c(=O)[nH]c(C(Cl)(Cl)Cl)nc2o1` was run?
Answer: -0.93%

Question: With `O=C(CN1C(=O)NC2(CCCC2)C1=O)Nc1cc(C(F)(F)F)ccc1N1CCOCC1` as the compound, how does the activation read?
Answer: -0.32%

Question: How did the activation turn out when `CC1Cc2ccccc2N1C(=O)CSc1nnc(-c2ccc(S(=O)(=O)N3CCCC3)cc2)n1C` (centres undefined) was run?
Answer: 1.18%

Question: How did the activation turn out when `COC(=O)c1[nH]c2ccccc2c1NC(=O)CN1CCCc2ccccc21` was run?
Answer: 74.4% (active)

Question: `COC(C[C@@H]1O[C@@H]1C(=O)[C@H](C)OCc1ccccc1)OC` was tested. Which activation did it give?
Answer: -0.2%
